The panel holds about 83,000 compounds, 20% with a hit somewhere; the sample as a whole holds those more often.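 For each line, cells grew in 96-well plates with the test compound present at a single concentration for 48 hours.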 Values without a mark were called inactive. Calls of active or inactive are those of the source. Rule for the calls: active = growth percent below 10; inactive = the rest.
How the values were obtained:
Assay in all cases: NCI-60 one-dose screen, 48 h (100 = growth as untreated, 0 = no growth, -100 = all killed)
Conditions in all cases: 10 µM unless noted
[1] = test system: HCT-15 colon
[2] = test system: HT29 colon
[3] = test system: SNB-75 CNS
[4] = test system: SNB-19 CNS
[5] = test system: U251 CNS
[6] = test system: PC-3 prostate
[7] = test system: SK-MEL-5 melanoma
[8] = test system: UACC-62 melanoma
[9] = test system: LOX IMVI melanoma
[10] = test system: SK-MEL-28 melanoma
[11] = test system: SK-MEL-2 melanoma
[12] = test system: EKVX NSCLC
[13] = test system: SN12C renal
[14] = test system: UO-31 renal
[15] = test system: TK-10 renal
[16] = test system: A498 renal
[17] = test system: CCRF-CEM leukemia
[18] = test system: MOLT-4 leukemia

SMILES	growth [1]	growth [2]	growth [3]	growth [4]	growth [5]	growth [6]	growth [7]	growth [8]	growth [9]	growth [10]	growth [11]	growth [12]	growth [13]	growth [14]	growth [15]	growth [16]	growth [17]	growth [18]
Cc1ccc(Cn2cc(COc3ccc4c5ccnc(C)c5n(CCCc5ccccc5)c4c3)nn2)cc1	86.2%	71.8%	97.6%	99.4%	110%	81.4%	80.4%	95%	91.1%	104%	94.7%	80.7%	94.5%	55.7%	97.8%	73.5%	91.9%	78.2%
OCc1cn(-c2ccc(Cl)cc2)nc1-c1ccc(O)cc1	93.7%	92.6%	83.3%	104%	106%	96.5%	95.4%	100%	92.2%	108%	95.8%	89.7%	94.3%	63.5%	102%	96.9%	50.3%	53.6%
CCc1c(C)c2cc3nc(NCc4ccccc4)oc3c(C)c2oc1=O	74.7%	60.5%	36.2%	59.2%	54.8%	73.3%	75.9%	47.1%	80.4%	72.9%	83.6%	77.1%	73.5%	80.1%	77.6%	49.2%	79.6%	71.9%
Cc1c(Cl)ccc2c(C(=O)Cl)cc(-c3ccccc3)nc12	101%	116%	97.4%	98.6%	96.6%	96%	96.5%	92.7%	94.9%	103%	106%	95.6%	99.9%	90.1%	105%	84.4%	88.1%	96.2%
CCCCCC/C=N/Nc1ccc([N+](=O)[O-])cn1	102%	81.5%	105%	108%	110%	93.2%	113%	102%	83.2%	109%	89.6%	101%	110%	84.6%	94.8%	103%	100%	103%
Nc1nccc(=S)[nH]1	98.7%	75.3%	94%	104%	102%	102%	111%	90%	100%	106%	97.7%	101%	101%	98.3%	95.6%	108%	113%	92.8%
CC(C)(C)C(=O)Nc1nc2c(s1)CCc1ccn(S(=O)(=O)c3ccccc3)c1-2	92.8%	79.5%	89.6%	116%	94.1%	81.1%	99.9%	77.2%	84.5%	101%	81.8%	87.7%	112%	62.7%	82.1%	101%	92.9%	70.8%
O=C1CCC(=O)N1C1CCCCC1	112%	112%	88.5%	99.9%	107%	99.8%	96.8%	97.7%	98.4%	108%	103%	98.4%	100%	84.3%	105%	97.1%	108%	95.7%
CC1(C)CC(=O)C2=C(C1)OC1=C(C(=O)CC(C)(C)C1)C2c1ccc(OCc2cn(-c3ccc(F)cc3F)nn2)cc1	105%	96.9%	104%	99.9%	91.7%	77.7%	58.4%	58.6%	97.7%	103%	93.8%	99.4%	99.4%	89.6%	109%	46.9%	84.9%	77.2%
C#CC(=O)/C=C/CCCCCCC#CC(=O)CCC(=O)C#CCCCCCC/C=C/C(=O)C#C	12.4%	6.4% (active)	56%	32%	18%	12.2%	52.8%	5.38% (active)	-70.2% (active)	12.8%	82.1%	25.4%	-24.5% (active)	-90.7% (active)	32.5%	93.4%	-45.5% (active)	-32.2% (active)
COc1cc(-c2nc3ccccc3s2)ccc1OCc1nc2n(n1)S(=O)(=O)c1ccccc1N2c1ccccc1	99.2%	104%	103%	105%	98.1%	96.7%	84.2%	97.8%	93.2%	110%	98.5%	95.4%	108%	82.4%	121%	100%	112%	80.5%
Nn1c(CN2CCN(c3cc4c(cc3F)c(=O)c(C(=O)O)cn4C3CC3)CC2)n[nH]c1=S	106%	97.8%	86.4%	99.6%	112%	105%	97.5%	93.9%	103%	109%	95.9%	102%	95.7%	91.7%	93.8%	97.7%	98.8%	103%
O=C(O)c1cccc(S(=O)(=O)c2ccccc2)c1	99.4%	104%	84.2%	110%	108%	100%	97%	101%	99%	98.9%	104%	92.6%	102%	96.1%	93.2%	98.5%	103%	99.6%
O=C1OC(c2ccc(-c3ccccc3)cc2)=C/C1=C/C=C/c1ccccc1	109%	113%	92.4%	99.1%	100%	105%	106%	96.8%	99.3%	103%	114%	102%	99.9%	80%	107%	84.4%	24.2%	98.5%
O=C(O)c1ccc(-n2cc(/C=N/Nc3ccc(F)cc3)c(-c3cccc(C(F)(F)F)c3)n2)cc1	53.6%	86.8%	88.4%	91.3%	84.9%	62.6%	87.6%	24.1%	42.8%	96.1%	70.1%	70.8%	86.9%	45.6%	91.9%	69%	33.7%	36.5%
CNCCCOc1c(Br)cc(CCNC(=O)/C(Cc2ccc(OC)c(Br)c2)=N/O)cc1Br	22.9%	5.72% (active)	50.6%	50.3%	27.5%	34.5%	38.9%	9.73% (active)	-35.4% (active)	-21.7% (active)	40%	65.5%	57.6%	41.7%	74.1%	39.4%	31.6%	10.3%
COc1ccc2c(c1)OC(N)=C(C#N)C2c1ccc(F)cc1 (stereo unspecified)	21.9%	5.87% (active)	8.49% (active)	30.1%	31.3%	27.9%	22.6%	29.7%	39.1%	65%	18.5%	44.8%	43.8%	41.8%	69.5%	-3.77% (active)	12.6%	28.3%

— PubChem BioAssay (NCI)
